Screens: PubChem, several laboratories
This is a sample that favours compounds with a hit; in the whole collection about 2% have one here.
Beta2AR agonist: human beta-2 adrenergic receptor agonism by FAP. actives 0.43% (n = 340,000). Am2.2-beta2AR cells, FAP receptor internalization, flow cytometry. AID 504454. P07550. response, % (concentration not given with the values);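 active means response above a set limit, near 3 SD of response in nonfluorescent compounds, cut at about 42% in these data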
Target sequence (P07550 whole entry, looked up): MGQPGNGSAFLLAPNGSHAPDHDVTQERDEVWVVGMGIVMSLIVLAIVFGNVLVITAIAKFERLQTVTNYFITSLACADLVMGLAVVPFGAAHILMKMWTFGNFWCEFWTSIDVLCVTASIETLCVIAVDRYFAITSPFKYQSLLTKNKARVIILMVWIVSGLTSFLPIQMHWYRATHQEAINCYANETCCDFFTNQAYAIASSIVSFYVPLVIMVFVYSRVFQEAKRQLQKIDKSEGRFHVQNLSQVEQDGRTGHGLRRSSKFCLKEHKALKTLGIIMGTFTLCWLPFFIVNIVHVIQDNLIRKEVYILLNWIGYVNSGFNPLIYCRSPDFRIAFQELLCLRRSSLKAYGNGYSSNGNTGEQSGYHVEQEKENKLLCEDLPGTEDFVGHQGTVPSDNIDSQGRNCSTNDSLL
Granule exo inh: lytic granule exocytosis inhibition; TALL-104 LAMP-1 surface exposure, flow cytometry; cells stimulated with thapsigargin and PMA; inhibition, % at 10 µM; actives 0.66% (n = 360,000); AID 651702;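 active means inhibition above about 55%, limit read from the data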
TLR9-MyD88 inh: inhibitors of human TLR9-MyD88 binding; Q9NR96+Q99836; CHO BLA complementation TLR9-MyD88, CCF4 FRET ratio; inhibition, % at 4.98 µM; actives 0.21% (n = 340,000); AID 504734;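 active means inhibition above the mean over all tested compounds plus 3 SD, cut at about 21% in these data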;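 further: 0% = DMSO only wells and 100% = clavulanate BLA inhibitor control wells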
ABHD5 PLIN5 PPI: blocks binding of human ABHD5 to perilipin-5; Q00G26+Q8WTS1; Split G. princeps luciferase complementation, luminescence, 4 h; inhibition, % at 4 µM; actives 0.78% (n = 360,000); AID 602281;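 active means inhibition above the mean inhibition across every tested compound plus 3 SD, cut at about 22% in these data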;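 further: 0% = DMSO only wells and the 100% control is not disclosed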
TLR4-MyD88 BLA: inhibitors of human TLR4-MyD88 binding | O00206+Q99836 | HeLa CL3-4 TLR4/MyD88 BLA complementation, FRET ratio | inhibition, % at 8.4 µM | actives 0.18% (n = 200,000) | AID 861; in the data active means inhibition above about 25%;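 further: 0% = vehicle and 100% = reference inhibitor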
NOD2-RIPK2 inh: inhibitors of human NOD2-RIPK2 interaction; O43353; CHO BLA complementation NOD2-RIPK2, CCF4 ratio; inhibition, % at 4.98 µM; actives 0.38% (n = 360,000); in the data active means inhibition above about 21%;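 further: 0% = vehicle only and 100% = reference blocker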
ABHD5 PLIN5 conf: ABHD5-PLIN5 interaction inhibition, confirmed; shares compounds with ABHD5 PLIN5 PPI; AID 651612; biochemical ABHD5-PLIN5 interaction, luminescence; inhibition, % at 4 µM; actives 67% (n = 2,200); in the data active means inhibition above about 23%;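 further: 0% = DMSO vehicle wells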
HNF4 counter: active in HNF4 split-luciferase counter-screen for ABHD5-PLIN5 inhibitors; actives 77% (n = 2,200); AID 651674; inhibition, % at 4 µM; shares compounds with ABHD5 PLIN5 PPI; HNF4 dimerization, luminescence, biochemical;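 active means mean inhibition across replicate wells exceeding the computed hit threshold, cut at about 13% in these data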;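 further: light from luciferase halves that rejoin when HNF4 fusion proteins dimerize; 0% = DMSO only wells and the 100% control is not given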
* marks the source's active call; other numbers are inactive results; . = no result given.

SMILES	Beta2AR agonist	Granule exo inh	TLR9-MyD88 inh	ABHD5 PLIN5 PPI	TLR4-MyD88 BLA	NOD2-RIPK2 inh	ABHD5 PLIN5 conf	HNF4 counter
COc1ccc(N=C2S/C(=C\c3ccc(C)o3)C(=O)N2CC(C)C)cc1	5	9	-3	1	2	-7	.	.
COc1ccccc1Cc1c(-c2cccc(Br)c2)nc2ccc(Cl)cn12	.	-6	.	-5	.	-3	.	.
C[C@H](CO)N1C[C@H](C)[C@@H](CN(C)Cc2ccc(Cl)c(Cl)c2)Oc2c(NC(=O)Cc3ccccc3)cccc2C1=O	12	22	5	26*	.	-6	5	0
Cc1nn(C)c(C)c1NC(=O)c1cc2nc(-c3ccco3)cc(C(F)(F)F)n2n1	-11	2	-5	3	4	-6	.	.
CCN(CC)C(=O)CSc1nc2ccccc2c(=O)n1OC(C)C	-1	2	-3	24*	-4	-15	1	-2
COc1cccc(C=C(C(C)=O)C(=O)c2ccccc2)c1	.	15	.	77*	.	3	87*	80*
Cc1ccc2nc(-c3ccc(-c4cccc(Cl)c4)cc3)c(NCc3ccccc3)n2c1	4	-5	4	-9	.	12	.	.
Cc1ccc(S(=O)(=O)Oc2ccc(/C=C3/C(=N)N4C(=NC3=O)SN=C4S(C)(=O)=O)cc2)cc1	-6	-15	-6	2	.	-4	.	.
C[C@H]1CN([C@@H](C)CO)C(=O)CCCn2nncc2CO[C@H]1CN(C)C(=O)NC1CCCCC1	.	-2	1	-10	.	5	.	.
CCn1c(SCC(=O)Nc2ccc(N3CCOCC3)cc2)nnc1C1CC1	-12	-2	-11	1	.	-3	.	.
O=C(c1cccs1)c1ccc(-c2cccs2)s1	-7	4	-1	0	10	-7	.	.
O=C(C=Cc1ccco1)c1ccc2ccccc2c1	-1	-2	3	37*	.	2	64*	54*
CC(=O)C1=C(C)NC(C)=C(C(C)=O)C1c1ccc(-c2ccccc2Cl)o1	-3	12	6	52*	3	-9	14	38*
O=C(Nc1ccc(F)cc1)C(c1ccccc1OC(F)(F)F)N1CCN(C(=O)c2ccco2)CC1 (configuration not stated)	.	-5	.	-4	.	-7	.	.
COc1cc(C(C2C(=O)CC(C)(C)CC2=O)C2C(=O)CC(C)(C)CC2=O)ccc1OC(C)=O	0	-3	-3	25*	.	-5	37*	33*
Clc1ccc(NN(Cc2ccncc2)c2ccc(Cl)cc2)cc1	.	-2	11	-4	.	-2	.	.
O=C1/C(=C/c2ccc(O)cc2)COc2ccccc21	-4	-8	-5	25*	.	9	50*	60*
CCCS(=O)(=O)NC(=O)C1(C)CCN(C(=O)c2cc(C(C)(C)C)nn2C)C1 (configuration not stated)	.	1	.	8	.	-4	.	.
O=C(Nc1c(-c2ccccc2)[nH][nH]c1=O)c1cccs1	.	-10	.	-12	.	0	.	.
O=C(/C=C/c1ccccc1)COC(=O)c1ccccc1	10	4	0	59*	.	3	80*	92*
CN(C)S(=O)(=O)c1cccc(NC(=S)N/N=C/c2ccc(O)c(O)c2O)c1	8	8	5	-13	.	-7	.	.
CN(C)c1ccc2cc(S(=O)(=O)O)cc(O)c2c1	-4	4	-1	26*	.	-9	9	13*
COc1cc(NC(=O)N2CCc3nc(NCc4cccc(Oc5ccccc5)c4)ncc3C2)cc(OC)c1OC	.	16	.	3	.	-6	.	.
CCc1ccc(/C=C2/SC(N3CCOCC3)=NC2=O)cc1	-8	0	-5	-2	.	6	.	.
O=C(/C=C/c1ccc(Br)cc1)c1ccc(NC2=NCCCS2)cc1	33	17	7	89*	-16	8	95*	84*
SMILES	Beta2AR agonist	Granule exo inh	TLR9-MyD88 inh	ABHD5 PLIN5 PPI	TLR4-MyD88 BLA	NOD2-RIPK2 inh	ABHD5 PLIN5 conf	HNF4 counter
O=C1CC(SCc2nc3ccccc3[nH]2)C(=O)N1c1cccc(Cl)c1 (configuration not stated)	-8	0	1	-6	0	-2	.	.
O=C(C=Cc1cccc(Cl)c1)c1ccccc1	19	-2	-9	51*	.	14	97*	94*
CCC(=NNS(=O)(=O)c1ccc(C)cc1)c1ccc(OC)c(C)c1	.	-2	-2	-2	.	-15	.	.
COc1ccc(/C(O)=C2\C(=O)C(=O)N(Cc3ccco3)C2c2cc(OC)ccc2OC)cc1 (configuration not stated)	3	2	5	29*	-15	2	4	2
COC(=O)c1ccc2c(c1)C(C)(C)C(/C=C/c1ccccc1O)=[N+]2C	62*	32	14	64*	10	17	98*	95*
COc1cccc(-c2cnc(C(O)c3ccc(CN4CCCC4)cc3)[nH]2)c1 (configuration not stated)	.	-6	.	1	.	1	.	.
O=C(/C=C\c1ccco1)c1ccc(NC(=O)c2ccco2)cc1	-2	0	5	25*	0	-7	49*	47*
CC(=O)C1=C(c2cccc([N+](=O)[O-])c2)N(C(C)=O)n2c(C)nnc2S1	12	56*	-1	61*	-2	-2	82*	47*
CC(Sc1nnc(C(C)Oc2ccccc2F)o1)C(=O)NCc1ccc2c(c1)OCO2 (configuration not stated)	-4	9	4	1	.	-6	.	.
Cc1ccc(NC(=O)CCc2nnc3ccc(NCc4ccco4)nn23)nc1	0	1	-6	39*	.	-2	14	24*
CCOC(=O)N1CCN(C(c2ccnc3ccccc23)c2nnnn2-c2ccc3c(c2)OCCO3)CC1 (configuration not stated)	.	3	.	0	.	-9	.	.
CC(=O)Oc1ccc(OC(C)=O)c2c1CC(C)=C(C)C2	21	49	7	31*	.	1	32*	24*
